Assay [1] in a line: viability loss in pontine glioma line – cell-based, SU-DIPG-XXV, MIPE5.0, CellTiter-Glo, qHTS, dose response (AID 1347065; cut-off not given, nearly all actives have AC50 up to about 26 µM;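 also: cells exposed to compound for 48 hours before ATP readout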). The settings on record: CellTiter-Glo ATP luminescence. (In ATP-based viability assays light output follows the ATP content of the culture.)
Assay [2] can be described thus: SU-DIPG-VI glioma cell viability, MIPE4.0 library, CellTiter-Glo luminescence, qHTS (AID 1347066; cut-off not given, nearly all actives have AC50 up to about 30 µM;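 also: cells exposed to compound for 48 hours before readout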). The settings on record: CellTiter-Glo ATP luminescence.
A short description of assay [3]: JHH-DIPG-1 glioma cell viability, MIPE5.0 library, CellTiter-Glo luminescence, qHTS (AID 1347067; cut-off not given, nearly all actives have AC50 up to about 26 µM;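 also: cells exposed to compound for 48 hours before readout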). The settings on record: JHH-DIPG-1 glioma viability, CellTiter-Glo ATP luminescence.
Assay [4] in a line: SU-DIPG-XXV glioma cell viability, MIPE5.0 library, qHTS (AID 1347068; cut-off not given, nearly all actives have IC50 up to about 30 µM). (Quantitative high-throughput screening tests each substance at several concentrations.)
A short description of assay [5]: sensitizers of A549 cells to miR-34 induction, primary screen, imaging, A549 dox-inducible miR-34, nuclei and caspase counts (AID 1347080;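 active = compounds whose cell count with miR-34 switched on is under 0.7 times the count with it off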). The following applies: A549 miR-34 inducible, Hoechst nuclei count, 48 h.
Assay [6] is described as follows: survival rescue of mitochondrial mutant cells in low glucose, primary screen, MELAS cybrids, Rieske KO mouse fibroblasts, CellTiter-Glo (AID 1508586;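 active = mean z-score across replicates of 1.96 or higher in either the MELAS or the Rieske mutant cell line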;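 also: z relative to plate mean and SD of compound and empty wells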).
Assay [7] concerns the target NAD(+) hydrolase SARM1 (Homo sapiens) (UniProt Q6SZW1). The assay is described as follows: SARM1 TIR NADase inhibitors, cell lysate, NAD-Glo luminescence (AID 1508614;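 active = compound whose remaining NAD level is above about 45 nM, limit read from the data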;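 also: higher remaining NAD means stronger inhibition of SARM1 NADase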). The settings on record: SAM-TIR HEK293T lysate NADase, at 1 µM, stronger effect = higher value.
For assay [8], the target named is Mitogen-activated protein kinase 7 (Homo sapiens) (UniProt Q13164). The experiment in a line: ERK5 transactivation activators in reporter cells, primary screen, cell-based, HTS (AID 1508626;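 active = luciferase signal above three times the same-plate solvent-only control wells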;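 also: luciferase driven by Gal4-ERK5 fusion binding five Gal4 sites before minimal TATA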). The settings on record: HeLa Gal4-ERK5 transactivation, 18 h, at 5 µM, stronger effect = higher value.
Chain of Mitogen-activated protein kinase 7 (Homo sapiens) (Q13164 whole entry, looked up, the tested form may be a part): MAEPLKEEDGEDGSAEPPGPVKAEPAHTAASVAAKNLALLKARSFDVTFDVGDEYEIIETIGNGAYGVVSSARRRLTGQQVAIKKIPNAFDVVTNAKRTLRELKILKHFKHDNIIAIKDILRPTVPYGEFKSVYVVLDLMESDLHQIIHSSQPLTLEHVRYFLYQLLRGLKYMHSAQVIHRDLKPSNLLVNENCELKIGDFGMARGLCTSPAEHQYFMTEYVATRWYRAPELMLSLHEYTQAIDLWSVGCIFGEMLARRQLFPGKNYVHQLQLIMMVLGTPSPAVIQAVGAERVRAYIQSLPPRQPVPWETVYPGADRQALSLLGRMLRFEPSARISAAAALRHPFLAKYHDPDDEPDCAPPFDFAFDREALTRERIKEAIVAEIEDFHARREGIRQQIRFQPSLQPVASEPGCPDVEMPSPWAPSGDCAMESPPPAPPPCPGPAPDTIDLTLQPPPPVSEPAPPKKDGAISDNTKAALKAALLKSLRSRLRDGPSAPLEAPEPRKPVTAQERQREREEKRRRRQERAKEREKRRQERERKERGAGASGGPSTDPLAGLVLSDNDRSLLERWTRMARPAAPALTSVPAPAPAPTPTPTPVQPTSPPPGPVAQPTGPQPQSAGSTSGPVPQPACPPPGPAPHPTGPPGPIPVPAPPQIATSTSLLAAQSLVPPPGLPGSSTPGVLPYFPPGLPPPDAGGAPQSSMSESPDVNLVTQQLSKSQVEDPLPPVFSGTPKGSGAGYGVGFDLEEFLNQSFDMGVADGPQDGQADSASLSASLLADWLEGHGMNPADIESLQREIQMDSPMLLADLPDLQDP
Assay [9] in a line: viability rescue of complex I mutant cybrids, primary screen, cell-based, galactose medium, ATP luminescence (AID 1645843;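 active = z-score of at least 1.8 in each of two replicates, scored against plate mean and spread of sample wells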;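 also: positive z means more ATP and so rescue of galactose-driven cybrid death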). The settings on record: complex I mutant cybrid cells, 72 h, stronger effect = higher value.
Assay [10] in a line: modifiers of HSF1 nuclear foci, imaging, Selleck Cancer Library (AID 1347162; in the data active = plate-normalised HSF1 focus index below about 0.46). The following applies: human cells, at 10 µM; SSMD: measured here: HSF1 foci SSMD mean; cell count: measured here: cell number; plate-normalised HSF1 focus index: stronger effect = lower value.
Assay [11] is described as follows: ovarian cancer cell viability with rucaparib, profiling panel, oncology-focused library, rucaparib conditional (AID 1508598). The settings on record: patient-derived ovarian cancer cells, CellTiter-Glo viability, 144 h, stronger effect = lower value.
Setting [12] is: stronger effect = lower value, cell number ratio, induced over uninduced.
The mark [13] stands for this setting: measured here: relative caspase fold change +Dox/-Dox.
Setting [14] is: measured here: total cells with miR-34 induction, stronger effect = lower value.
Where [15] appears, read: measured here: total cells without miR-34 induction.
[16] abbreviates: MELAS cybrid survival, CellTiter-Glo 48 h, stronger effect = higher value.
Setting [17] is: Rieske KO mouse fibroblast survival, CellTiter-Glo 72 h.

SMILES strings stand for the structures. Values joined by “and” are separate entries in the source; they are usually repeats but may differ in a detail not shown here. Identical values can stand only once. Results filed as inconclusive are left out. Active and inactive are the calls of the source.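 The calls were made as follows, unless noted: active = normalized viability below 100% at a tested concentration; inactive = the rest.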

Chain of NAD(+) hydrolase SARM1 (Homo sapiens) (Q6SZW1 whole entry, looked up, the tested form may be a part): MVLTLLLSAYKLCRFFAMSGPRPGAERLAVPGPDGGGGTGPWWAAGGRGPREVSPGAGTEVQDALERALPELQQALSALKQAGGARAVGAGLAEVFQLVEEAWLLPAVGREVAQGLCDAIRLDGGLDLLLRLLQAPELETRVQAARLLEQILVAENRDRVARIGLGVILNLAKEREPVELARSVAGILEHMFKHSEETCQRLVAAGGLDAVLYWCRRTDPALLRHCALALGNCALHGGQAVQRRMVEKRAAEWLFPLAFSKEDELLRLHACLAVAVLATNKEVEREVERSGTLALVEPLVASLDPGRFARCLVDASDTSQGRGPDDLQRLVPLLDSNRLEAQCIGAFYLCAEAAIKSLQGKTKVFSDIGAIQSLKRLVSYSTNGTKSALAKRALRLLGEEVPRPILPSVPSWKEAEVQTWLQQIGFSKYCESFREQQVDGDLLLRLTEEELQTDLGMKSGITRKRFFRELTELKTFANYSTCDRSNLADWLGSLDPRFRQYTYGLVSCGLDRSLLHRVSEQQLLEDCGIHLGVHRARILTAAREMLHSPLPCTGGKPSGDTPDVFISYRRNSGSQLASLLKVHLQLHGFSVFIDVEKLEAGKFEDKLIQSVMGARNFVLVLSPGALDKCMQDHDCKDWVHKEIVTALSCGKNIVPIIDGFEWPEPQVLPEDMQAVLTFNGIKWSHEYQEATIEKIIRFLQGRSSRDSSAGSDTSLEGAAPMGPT

For the molecule `C#C[C@]1(O)CC[C@H]2[C@@H]3CCc4cc(OC)ccc4[C@H]3CC[C@@]21C`, the molecule was called inactive in assay [1], in assay [2], in [3] and in assay [4]. Besides, the fold change in assay [5] (setting [12]) is 0.882 (inactive); in [5] (setting [13]), 0.717. In addition, the cell count is 9180 in assay [5] (setting [14]) and 10400 in assay [5] (setting [15]). Further, the results for the z-score in assay [6] (setting [16]) and in [6] (setting [17]) were 1.7 (inactive) and 0.807, respectively. Also, the remaining NAD in assay [7] was 10 nM (inactive). Besides, in assay [8], the luciferase signal is 80 AU (inactive).
Regarding `COc1ccnc(CS(=O)c2nc3ccc(OC(F)F)cc3[nH]2)c1OC` (centres undefined), the molecule was classed as inactive in assay [1], in assay [2], in [3] and in [4]. Besides, the fold change in assay [5] (setting [12]) was 0.948 (inactive) and 0.839 (inactive); in assay [5] (setting [13]), 4.32 and 0.927. Moreover, the cell count in assay [5] (setting [14]) is 12000 and 8980; in [5] (setting [15]), 12600 and 10700. For the same molecule, the z-score in assay [6] (setting [16]) is 0.74 (inactive); in assay [6] (setting [17]) it was -0.32; in assay [9], 1.18 (inactive). The remaining NAD in assay [7] was 10 nM (inactive). The luciferase signal in assay [8] is 56 AU (inactive).
Regarding `Cc1cnc(C(=O)O)c[n+]1[O-]`, the molecule was called inactive in assay [1], in [2], in assay [3] and in assay [4]. The fold change in [5] (setting [12]) was 0.836 (inactive) and 0.829 (inactive); in [5] (setting [13]) it was 0.776 and 1.63. Also, the cell count in [5] (setting [14]) was 6980 and 9220; in [5] (setting [15]) it was 8340 and 11100. Besides, the z-score in assay [6] (setting [16]) was 0.0931 (inactive) and 0.196 (inactive) and -0.0621 (inactive); in assay [6] (setting [17]), -1.45 and -0.0767 and -0.000299; in [9] it was 0.95 (inactive). In addition, the remaining NAD in [7] is 10 nM (inactive).
Regarding `CC(C)(C#N)c1cc(Cn2cncn2)cc(C(C)(C)C#N)c1`, the outcome in assay [1], in assay [2], in [3] and in assay [4] was inactive. Besides, the fold change is 0.875 (inactive) and 0.939 (inactive) and 0.952 (inactive) in [5] (setting [12]); 1 and 1.14 in assay [5] (setting [13]). The cell count in [5] (setting [14]) is 8530 and 7350 and 9720; in [5] (setting [15]), 9750 and 7820 and 10200; in assay [10], 7640. The molecule also showed an SSMD in [10] of 1.85. In addition, the plate-normalised HSF1 focus index in assay [10] was 1.07 (inactive). For the same molecule, the z-score in assay [6] (setting [16]) was -0.386 (inactive) and -0.452 (inactive) and -0.582 (inactive); in [6] (setting [17]) it was 0.599 and -0.518 and -0.151; in [9], 0.695 (inactive) and 0.735 (inactive). The viability (usually a read-out of living cells in per cent, often relative to untreated cells) in [11] (at 0.000305 µM, OCI-C5x cells, with rucaparib 10 µM, 100% = cells with rucaparib alone) is 109% (inactive); in [11] (at 0.000305 µM, OCI-C5x cells, without rucaparib), 102% (inactive); in assay [11] (at 0.000305 µM, OCI-P5x cells, with rucaparib 20 µM, 100% = cells with rucaparib alone) it was 98.5% (active); in [11] (at 0.000305 µM, OCI-P5x cells, without rucaparib), 90.6% (active); in [11] (at 0.00122 µM, OCI-C5x cells, with rucaparib 10 µM, 100% = cells with rucaparib alone), 107% (inactive); in assay [11] (at 0.00122 µM, OCI-C5x cells, without rucaparib) it was 98.9% (active). For the same molecule, the viability in assay [11] (at 0.00122 µM, OCI-P5x cells, with rucaparib 20 µM, 100% = cells with rucaparib alone) is 102% (inactive); in assay [11] (at 0.00122 µM, OCI-P5x cells, without rucaparib), 95.3% (active); in assay [11] (at 0.00488 µM, OCI-C5x cells, with rucaparib 10 µM, 100% = cells with rucaparib alone), 115% (inactive); in assay [11] (at 0.00488 µM, OCI-C5x cells, without rucaparib), 107% (inactive); in assay [11] (at 0.00488 µM, OCI-P5x cells, with rucaparib 20 µM, 100% = cells with rucaparib alone), 104% (inactive); in assay [11] (at 0.00488 µM, OCI-P5x cells, without rucaparib) it was 100% (inactive). Moreover, the viability in [11] (at 0.0195 µM, OCI-C5x cells, with rucaparib 10 µM, 100% = cells with rucaparib alone) is 113% (inactive); in assay [11] (at 0.0195 µM, OCI-C5x cells, without rucaparib) it was 107% (inactive); in assay [11] (at 0.0195 µM, OCI-P5x cells, with rucaparib 20 µM, 100% = cells with rucaparib alone) it was 110% (inactive); in assay [11] (at 0.0195 µM, OCI-P5x cells, without rucaparib) it was 104% (inactive); in assay [11] (at 0.0781 µM, OCI-C5x cells, with rucaparib 10 µM, 100% = cells with rucaparib alone) it was 105% (inactive); in [11] (at 0.0781 µM, OCI-C5x cells, without rucaparib), 109% (inactive). For the same molecule, the viability in [11] (at 0.0781 µM, OCI-P5x cells, with rucaparib 20 µM, 100% = cells with rucaparib alone) was 108% (inactive); in assay [11] (at 0.0781 µM, OCI-P5x cells, without rucaparib), 109% (inactive); in [11] (at 0.313 µM, OCI-C5x cells, with rucaparib 10 µM, 100% = cells with rucaparib alone), 103% (inactive); in assay [11] (at 0.313 µM, OCI-C5x cells, without rucaparib), 108% (inactive); in assay [11] (at 0.313 µM, OCI-P5x cells, with rucaparib 20 µM, 100% = cells with rucaparib alone), 112% (inactive); in [11] (at 0.313 µM, OCI-P5x cells, without rucaparib), 113% (inactive). For the same molecule, the viability was 115% (inactive) in [11] (at 1.25 µM, OCI-C5x cells, with rucaparib 10 µM, 100% = cells with rucaparib alone); 115% (inactive) in [11] (at 1.25 µM, OCI-C5x cells, without rucaparib); 111% (inactive) in [11] (at 1.25 µM, OCI-P5x cells, with rucaparib 20 µM, 100% = cells with rucaparib alone); 112% (inactive) in assay [11] (at 1.25 µM, OCI-P5x cells, without rucaparib); 130% (inactive) in assay [11] (at 5 µM, OCI-C5x cells, with rucaparib 10 µM, 100% = cells with rucaparib alone); 115% (inactive) in assay [11] (at 5 µM, OCI-C5x cells, without rucaparib). Moreover, the viability is 115% (inactive) in assay [11] (at 5 µM, OCI-P5x cells, with rucaparib 20 µM, 100% = cells with rucaparib alone) and 109% (inactive) in assay [11] (at 5 µM, OCI-P5x cells, without rucaparib). The remaining NAD in [7] was 10 nM (inactive).

Source of the values: PubChem BioAssay.
